# PubChem BioAssay (NCATS)
# Inconclusive results are not listed. Where a call stands in place of a potency, no number is given. Active and inactive are the calls of the source. Unless noted, calls follow the shape of the dose curve; as a rule, active = well fitted curve in the direction sought with a large enough effect; inconclusive = small, poorly fitted or top-dose-only effect, or another doubt; inactive = no such curve, though single readings can be large; an effect the other way counts as inactive or inconclusive.
# How the values were obtained:
# [1] = target: Cytochrome P450 1A2 (Homo sapiens) (UniProt P05177); test: p450-cyp1a2 (AID 410; calls by dose curve; also: potency is read from the fitted curve at half-maximal effect)
# Procedure, shortened: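 O-Demethylation of luciferin 6' methyl ether by human CYP1A2 is monitored as luciferase luminescence. Substrate sits at Km (100uM); enzyme is 20nM. Values are scaled to 57 uM furafylline as maximal inhibition.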
# [2] = target: Glucocorticoid receptor (Homo sapiens) (UniProt P04150); test: GR-GFP Redistribution (AID 450;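 active = compounds whose dose series gives a full or clear partial fitted curve of increased nuclear translocation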; also: potency is read from the fitted curve at half-maximal effect); settings: U2OS GR-GFP nuclear translocation, laser cytometry, 2 h
# Glucocorticoid receptor (Homo sapiens), sequence (P04150 whole entry, looked up, the tested form may be a part): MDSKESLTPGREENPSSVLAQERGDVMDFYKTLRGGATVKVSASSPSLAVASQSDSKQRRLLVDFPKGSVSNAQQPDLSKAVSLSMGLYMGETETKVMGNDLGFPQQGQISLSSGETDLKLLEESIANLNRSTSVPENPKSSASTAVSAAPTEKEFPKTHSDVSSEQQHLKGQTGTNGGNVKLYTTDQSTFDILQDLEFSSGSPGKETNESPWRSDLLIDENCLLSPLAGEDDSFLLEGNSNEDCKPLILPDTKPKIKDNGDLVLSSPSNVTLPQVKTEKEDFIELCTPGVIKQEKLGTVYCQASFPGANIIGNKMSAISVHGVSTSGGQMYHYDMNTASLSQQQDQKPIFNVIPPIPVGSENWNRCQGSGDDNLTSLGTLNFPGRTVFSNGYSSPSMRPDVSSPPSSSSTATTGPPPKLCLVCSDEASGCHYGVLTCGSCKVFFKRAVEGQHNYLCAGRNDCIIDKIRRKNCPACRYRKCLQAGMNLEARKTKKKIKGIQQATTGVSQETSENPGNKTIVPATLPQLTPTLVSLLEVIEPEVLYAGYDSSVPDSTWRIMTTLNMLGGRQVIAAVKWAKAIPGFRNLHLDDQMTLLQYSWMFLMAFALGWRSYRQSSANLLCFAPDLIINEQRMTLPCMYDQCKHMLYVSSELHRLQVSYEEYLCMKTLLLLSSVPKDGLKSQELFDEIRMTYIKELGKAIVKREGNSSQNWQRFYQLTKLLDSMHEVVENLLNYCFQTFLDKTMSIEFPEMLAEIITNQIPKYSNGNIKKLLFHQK
# [3] = target: Glucocorticoid receptor (Homo sapiens) (UniProt P04150); test: GR-EFC Redistribution (AID 451; calls by dose curve; also: potency is read from the fitted curve at half-maximal effect); settings: CHO-K1 GR-EFC translocation, beta-gal luminescence, 2 h
# Procedure, shortened: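 CHO-K1 cells expressing nuclear EA and GR-ED fragments of b-gal; compounds titrated up to 46 uM final, 2 h at 37 C. GR nuclear translocation read as complemented b-gal luminescence after 1 h RT detection.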
# [4] = target: Mitogen-activated protein kinase 10 (Mus musculus) (UniProt Q61831); test: JNK3 AlphaScreen Assay (AID 530; active = well fitted curve in either direction with a large enough effect, not every such curve was filed as active;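 also: kinase came from lysate of stimulated human HepG2 cells; signal reports phosphorylation of biotinylated GST-cJun 1-79 at Ser73 with 10 µM ATP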)
# Procedure, shortened: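 Activity was read by AlphaScreen after JNK3-containing HepG2 lysate (cytokine pre-activated) phosphorylated biotinylated GST-cJun with 10 uM ATP at room temperature. Phospho-Ser73 cJun antibody with Protein-A acceptor beads provided detection.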
# [5] = target: 3',5'-cyclic-AMP phosphodiesterase 4B (Homo sapiens) (UniProt Q07343); test: qHTS Assay for Inhibitors of PDE-IV (AID 607; active = well fitted activation curve with a large enough effect in the main read-out, with a control signal flat, not every such curve was filed as active)
# 3',5'-cyclic-AMP phosphodiesterase 4B (Homo sapiens), sequence (Q07343 whole entry, looked up): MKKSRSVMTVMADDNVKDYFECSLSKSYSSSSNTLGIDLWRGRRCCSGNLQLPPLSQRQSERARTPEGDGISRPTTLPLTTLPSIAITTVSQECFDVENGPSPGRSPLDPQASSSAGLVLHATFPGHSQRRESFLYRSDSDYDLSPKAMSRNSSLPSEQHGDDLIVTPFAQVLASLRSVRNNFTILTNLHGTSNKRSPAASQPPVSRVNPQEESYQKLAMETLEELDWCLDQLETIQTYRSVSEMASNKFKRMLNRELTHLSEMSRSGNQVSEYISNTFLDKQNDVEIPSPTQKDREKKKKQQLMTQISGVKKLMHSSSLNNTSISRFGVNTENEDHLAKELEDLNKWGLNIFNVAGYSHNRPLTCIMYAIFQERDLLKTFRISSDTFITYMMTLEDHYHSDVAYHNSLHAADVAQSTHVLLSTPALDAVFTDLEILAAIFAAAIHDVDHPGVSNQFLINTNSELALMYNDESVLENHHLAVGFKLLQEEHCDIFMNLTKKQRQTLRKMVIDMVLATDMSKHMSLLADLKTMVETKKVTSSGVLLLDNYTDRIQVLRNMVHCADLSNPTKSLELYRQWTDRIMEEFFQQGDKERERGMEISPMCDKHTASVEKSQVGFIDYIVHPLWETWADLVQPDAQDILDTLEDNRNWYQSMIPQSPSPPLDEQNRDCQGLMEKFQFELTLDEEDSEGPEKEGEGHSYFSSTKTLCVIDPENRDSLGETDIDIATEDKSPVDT
# Procedure, shortened: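 ACTOne HEK293 cells carry a modified cAMP-gated CNG channel and express endogenous PDE4; plated 1000 cells/well, compounds up to 22.9 uM final. Membrane-potential dye fluorescence (ex 535/em 590) was read; parental cells received 10 uM forskolin + 100 uM RO 20-1724.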
# [6] = target: Cytochrome P450 2C9 (Homo sapiens) (UniProt P11712); test: qHTS Assay for Inhibitors and Substrates of Cytochrome P450 2C9 (AID 883); also: nearly all actives have a fitted effect of over 60% in size
# Cytochrome P450 2C9 (Homo sapiens), sequence (P11712 whole entry, looked up): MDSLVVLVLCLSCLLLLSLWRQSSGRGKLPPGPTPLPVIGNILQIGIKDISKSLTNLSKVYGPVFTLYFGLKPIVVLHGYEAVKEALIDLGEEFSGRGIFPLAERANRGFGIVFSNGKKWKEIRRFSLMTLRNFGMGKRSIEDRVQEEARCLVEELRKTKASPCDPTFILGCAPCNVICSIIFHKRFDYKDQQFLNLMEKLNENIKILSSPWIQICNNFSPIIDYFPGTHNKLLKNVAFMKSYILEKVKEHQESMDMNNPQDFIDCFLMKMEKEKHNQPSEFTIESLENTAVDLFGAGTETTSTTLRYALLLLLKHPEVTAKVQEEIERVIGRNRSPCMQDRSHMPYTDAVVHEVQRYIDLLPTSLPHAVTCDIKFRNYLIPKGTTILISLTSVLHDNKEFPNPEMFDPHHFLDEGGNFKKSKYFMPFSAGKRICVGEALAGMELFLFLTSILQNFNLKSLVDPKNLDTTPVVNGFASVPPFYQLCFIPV
# Procedure, shortened: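 10nM CYP2C9 + 100uM Luciferin-H (=KM), 25mM KPO4; cpd 10 min 37C; NADPH regen, 60 min 37C; stop/detect with P450 Glo-Buffer 20 min; luminescence. Norm. to 57uM sulphaphenazole as full inhibition.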
# [7] = target: Cytochrome P450 3A4 (Homo sapiens) (UniProt P08684); test: qHTS Assay for Inhibitors and Substrates of Cytochrome P450 3A4 (AID 884); also: potency is read from the fitted curve at half-maximal effect; nearly all actives have a fitted effect of over 50% in size
# Cytochrome P450 3A4 (Homo sapiens), sequence (P08684 whole entry, looked up, canonical isoform): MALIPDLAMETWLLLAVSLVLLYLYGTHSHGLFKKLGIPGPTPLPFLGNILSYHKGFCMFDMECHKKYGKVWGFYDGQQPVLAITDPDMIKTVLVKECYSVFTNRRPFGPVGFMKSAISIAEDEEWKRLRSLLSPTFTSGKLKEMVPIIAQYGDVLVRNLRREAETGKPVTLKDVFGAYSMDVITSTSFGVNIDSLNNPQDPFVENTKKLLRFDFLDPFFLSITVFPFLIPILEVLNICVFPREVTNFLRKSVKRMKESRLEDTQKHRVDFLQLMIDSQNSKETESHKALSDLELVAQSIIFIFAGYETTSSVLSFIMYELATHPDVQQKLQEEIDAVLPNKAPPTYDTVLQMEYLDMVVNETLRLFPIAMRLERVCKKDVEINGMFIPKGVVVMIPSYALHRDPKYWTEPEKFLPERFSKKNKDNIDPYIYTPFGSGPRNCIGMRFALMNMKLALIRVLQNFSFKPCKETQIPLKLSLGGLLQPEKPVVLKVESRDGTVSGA
# Procedure, shortened: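 Luminescent readout of luciferin produced by CYP3A4 (20 nM) dealkylation of Luciferin-PPXE, 25 uM (its KM). NADPH-driven reaction ran 60 min at RT after 10 min compound preincubation; data scaled to 57 uM ketoconazole as 100% inhibition.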
# [8] = target: Cytochrome P450 3A4 (Homo sapiens) (UniProt P08684); test: qHTS Assay for Activators of Cytochrome P450 3A4 (AID 885); also: nearly all actives have a fitted effect of over 65% in size
# Procedure, shortened: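 CYP3A4 activity: Luciferin-PPXE O-dealkylation, 25uM substrate, 200mM KPO4, RT throughout. Read-out is luciferase luminescence; higher values reflect activation.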
# [9] = target: Cytochrome P450 2D6 (Homo sapiens) (UniProt P10635); test: qHTS Assay for Inhibitors and Substrates of Cytochrome P450 2D6 (AID 891);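 also: luciferin methyl ether substrate demethylated by CYP2D6 with NADPH regeneration; nearly all actives have a fitted effect of over 60% in size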
# Cytochrome P450 2D6 (Homo sapiens), sequence (P10635 whole entry, looked up): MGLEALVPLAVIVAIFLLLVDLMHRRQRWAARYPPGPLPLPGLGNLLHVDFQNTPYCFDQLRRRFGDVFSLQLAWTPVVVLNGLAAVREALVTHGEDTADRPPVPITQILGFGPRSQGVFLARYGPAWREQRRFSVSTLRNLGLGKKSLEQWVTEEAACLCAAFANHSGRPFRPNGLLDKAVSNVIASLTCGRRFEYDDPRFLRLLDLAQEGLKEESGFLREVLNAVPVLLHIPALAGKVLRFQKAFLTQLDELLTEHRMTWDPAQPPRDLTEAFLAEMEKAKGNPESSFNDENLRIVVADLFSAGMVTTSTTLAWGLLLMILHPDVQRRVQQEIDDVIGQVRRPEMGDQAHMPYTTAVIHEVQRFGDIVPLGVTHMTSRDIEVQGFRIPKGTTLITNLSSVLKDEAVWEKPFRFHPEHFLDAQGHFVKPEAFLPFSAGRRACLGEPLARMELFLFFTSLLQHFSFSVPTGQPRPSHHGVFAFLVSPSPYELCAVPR
# Procedure, shortened: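 Luminescent read-out of luciferin formed by 5 nM human CYP2D6 demethylating 30 uM Luciferin-ME EGE (Km level) over 60 min at room temperature after NADPH regeneration addition. Data normalized to full inhibition by 1.43 uM quinidine.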
# [10] = target: Cytochrome P450 2C19 (Homo sapiens) (UniProt P33261); test: qHTS Assay for Inhibitors and Substrates of Cytochrome P450 2C19 (AID 899); also: nearly all actives have a fitted effect of over 60% in size
# Cytochrome P450 2C19 (Homo sapiens), sequence (P33261 whole entry, looked up): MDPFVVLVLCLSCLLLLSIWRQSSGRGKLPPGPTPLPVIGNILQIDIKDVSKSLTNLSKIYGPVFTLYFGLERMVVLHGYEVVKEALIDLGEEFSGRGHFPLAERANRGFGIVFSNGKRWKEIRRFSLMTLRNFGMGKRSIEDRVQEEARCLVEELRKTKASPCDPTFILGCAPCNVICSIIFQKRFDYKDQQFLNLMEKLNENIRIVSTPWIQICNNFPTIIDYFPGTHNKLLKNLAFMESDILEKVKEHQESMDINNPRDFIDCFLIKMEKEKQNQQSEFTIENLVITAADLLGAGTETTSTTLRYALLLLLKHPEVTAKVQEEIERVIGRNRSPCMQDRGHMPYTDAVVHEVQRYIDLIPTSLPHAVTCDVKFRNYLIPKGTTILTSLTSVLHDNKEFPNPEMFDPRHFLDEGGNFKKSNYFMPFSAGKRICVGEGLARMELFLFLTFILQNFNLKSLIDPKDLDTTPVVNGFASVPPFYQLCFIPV
# Procedure, shortened: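 Luminescent read-out of luciferin formed from Luciferin-H EGE (10uM, equal to KM). Enzyme 5nM in 50mM KPO4; compound added, 10 min at 37C, then NADPH regenerating system for 60 min at 37C. Full inhibition defined by 57uM ketoconazole.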
# [11] = target: DNA dC->dU-editing enzyme APOBEC-3G (Homo sapiens) (UniProt Q9HC16); test: qHTS for inhibitors of Vif-A3G interactions: Validation (AID 588379)
# Procedure, shortened: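 Yellow fluorescence (Ex 488, Em 500-530) of Vif-coexpressing HeLa A3G-eYFP cells, scanned by Acumen cytometer, reports blocked A3G degradation. Cells plated at 700/well overnight at 37 deg C before compound addition, then a further overnight compound incubation at 37 deg C.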
# [12] = target: Catechol O-methyltransferase (Homo sapiens) (UniProt P21964); test: Confirmatory Screen for Target Class Profiling of Small Molecule Inhibitors of Methyltransferases (AID 1745852; calls by dose curve); settings: MTase-Glo luminescence, SAH detection, recombinant enzyme; measured here: COMT max response; stronger effect = lower value
# Catechol O-methyltransferase (Homo sapiens), sequence (P21964 whole entry, looked up): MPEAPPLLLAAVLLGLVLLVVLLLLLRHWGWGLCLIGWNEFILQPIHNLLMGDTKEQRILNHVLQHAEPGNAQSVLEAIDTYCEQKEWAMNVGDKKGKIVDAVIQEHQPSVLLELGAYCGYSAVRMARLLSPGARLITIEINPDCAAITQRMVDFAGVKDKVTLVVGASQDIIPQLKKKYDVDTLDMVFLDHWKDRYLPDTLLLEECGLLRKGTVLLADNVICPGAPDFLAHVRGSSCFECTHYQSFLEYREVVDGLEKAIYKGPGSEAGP
# [13] = target: Guanidinoacetate N-methyltransferase (Homo sapiens) (UniProt Q14353); test: as above; settings: activity change, negative = inhibition: at 57.3 µM (top of the series) unless noted
# [14] = target: Nicotinamide N-methyltransferase (Homo sapiens) (UniProt P40261); test: as above; settings: MTase-Glo luminescence, SAH detection, recombinant enzyme; measured here: NNMT max response; stronger effect = lower value
# Nicotinamide N-methyltransferase (Homo sapiens), sequence (P40261 whole entry, looked up): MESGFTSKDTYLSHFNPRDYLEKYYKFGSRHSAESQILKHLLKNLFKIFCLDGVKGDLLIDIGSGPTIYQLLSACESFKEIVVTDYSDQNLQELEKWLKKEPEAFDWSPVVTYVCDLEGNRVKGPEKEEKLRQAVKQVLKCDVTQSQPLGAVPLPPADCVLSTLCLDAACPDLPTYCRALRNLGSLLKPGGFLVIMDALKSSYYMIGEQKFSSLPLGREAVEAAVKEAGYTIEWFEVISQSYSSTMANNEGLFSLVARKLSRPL
# [15] = target: Phenylethanolamine N-methyltransferase (Homo sapiens) (UniProt P11086); test: as above; settings: MTase-Glo luminescence, SAH detection, recombinant enzyme; measured here: PNMT max response; stronger effect = lower value
# Phenylethanolamine N-methyltransferase (Homo sapiens), sequence (P11086 whole entry, looked up): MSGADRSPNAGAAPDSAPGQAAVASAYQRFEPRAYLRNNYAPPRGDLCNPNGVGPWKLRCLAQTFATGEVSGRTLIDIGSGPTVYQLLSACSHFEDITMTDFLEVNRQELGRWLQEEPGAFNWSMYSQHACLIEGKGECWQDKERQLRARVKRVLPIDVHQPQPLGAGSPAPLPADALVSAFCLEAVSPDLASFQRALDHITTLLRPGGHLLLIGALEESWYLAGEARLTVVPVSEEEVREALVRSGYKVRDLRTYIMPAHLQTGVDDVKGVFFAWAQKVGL
# [16] = target: Glutathione peroxidase 1 (Homo sapiens) (UniProt P07203); test: Primary qHTS Assay for Inhibitors of Recombinant Selenoprotein Glutathione Peroxidase 1 (GPX1) (AID 1845191); also: nearly all actives have a fitted effect of over 65% in size
# Glutathione peroxidase 1 (Homo sapiens), sequence (P07203 whole entry, looked up): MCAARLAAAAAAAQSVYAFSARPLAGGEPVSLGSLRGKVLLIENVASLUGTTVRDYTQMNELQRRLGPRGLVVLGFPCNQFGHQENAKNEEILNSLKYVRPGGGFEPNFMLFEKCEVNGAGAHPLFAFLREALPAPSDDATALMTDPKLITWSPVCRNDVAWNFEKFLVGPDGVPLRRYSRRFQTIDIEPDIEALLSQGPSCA
# Procedure, shortened: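 GR-coupled readout: NADPH consumption tracked by fluorescence, ex 340/em 450 nm, at t=0 and after 15 min at RT. Final mix 10 nM GPX1, 1 mM GSH, 0.5 mM CHP, 0.5 mM NADPH, 100 nM GR, 0.01% BSA, following 30 min enzyme–compound preincubation.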
# [17] = NCATS anti-infectives library activity on HEK293 viability as a counter-qHTS vs the C. elegans viability qHTS (AID 1745854);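 also: HEK293 cells exposed to compounds for 24 hr before the viability read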
# Procedure, shortened: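 Counter-screen for cytotoxicity: HEK293, 24 hr, 37C, compounds up to 41.7 uM final (a dilution series, 1:5). Readout CellTiter-Glo luminescence, 10 min RT. Digitonin control, 83.3 uM final.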
# [18] = Viability counterscreen for antagonist of constitutive androstane receptor (CAR) against the NCATS DSHEA and TCM libraries (AID 1794837);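 also: compound exposure lasted 24 h before viability reading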
# Procedure, shortened: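 HepG2-CYP2B6-hCAR cells (2,500/well) were allowed to attach for 5 h, then exposed to compounds with 48 uM CITCO for 24 h at 37C. Viability was read by CellTiter-Fluor fluorescence after 1 h.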
# [19] = Viability counterscreen for agonist of constitutive androstane receptor (CAR) against the NCATS DSHEA and TCM libraries (AID 1794838)
# Procedure, shortened: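 HepG2-CYP2B6-hCAR cells (2,500/well) attached 5 h, then got compounds plus 0.75 uM PK11195 final. After 24 h at 37C, viability read by CellTiter-Fluor fluorescence (Ex/Em 405/540 nm).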
# [20] = target: Nuclear receptor subfamily 1 group I member 3 (Homo sapiens) (UniProt Q14994); test: Primary qHTS for agonist of constitutive androstane receptor (CAR) against the NCATS DSHEA and TCM libraries (AID 1794839);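 also: HepG2 cells expressing human CAR with a CYP2B6 reporter plus PK11195 antagonist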
# Procedure, shortened: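 HepG2-CYP2B6-hCAR cells (2,500/well) were attached for 5 h, then treated for 24 h at 37 °C with compounds plus 0.75 µM PK11195. Luciferase luminescence (ONE-Glo) was read, with CellTiter-Fluor viability (Ex/Em 405/540 nm).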
# [21] = HepG2 viability counterscreen (readout 2: ATP content) against the NCATS DSHEA and TCM libraries (AID 1794840);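 also: HepG2 cells exposed to substances for about 24 h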
# Procedure, shortened: (§1)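 HepG2 cells (1,000 cells/well) attached ~4 h, then treated ~24 h at 37C with substances. Protease activity read by GF-AFC (25 uM final, 30 min, Ex/Em 380/510 nm); ATP content then by CellTiter-Glo luminescence.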
# [22] = HepG2 viability counterscreen (readout 1: protease activity) against the NCATS DSHEA and TCM libraries (AID 1794841);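 also: cells exposed to compounds for about 24 h before the protease read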
# Procedure, shortened: as §1
# [23] = target: Cytochrome P450 3A4 (Homo sapiens) (UniProt P08684); test: qHTS for inhibitors of CYP3A4 against the NCATS DSHEA and TCM libraries (AID 1919971); also: potency is read from the fitted curve at half-maximal effect
# Procedure, shortened: (§2)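 Concentration-response screening with isoform-matched pro-luciferin substrates. The CYP reaction was initiated by NADPH regenerating solution and ran 30-45 min in darkness at room temperature.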
# [24] = target: Cytochrome P450 2D6 (Homo sapiens) (UniProt P10635); test: qHTS for inhibitors of CYP2D6 against the NCATS DSHEA and TCM libraries (AID 1919972); also: potency is read from the fitted curve at half-maximal effect
# Procedure, shortened: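 CYP2D6 enzyme with pro-luciferin substrate in manufacturer buffer (typically 100 mM KPO4), preincubated 15 min RT with substances (most at 19.5 nM upward); NADPH regeneration system (1x) started 30–45 min RT reaction; P450-Glo luminescence read after 30 min; quinidine as intraplate control.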
# [25] = target: Cytochrome P450 2C9 (Homo sapiens) (UniProt P11712); test: qHTS for inhibitors of CYP2C9 against the NCATS DSHEA and TCM libraries (AID 1919973); also: potency is read from the fitted curve at half-maximal effect
# Procedure, shortened: as §2
# [26] = target: Cytochrome P450 2C19 (Homo sapiens) (UniProt P33261); test: qHTS for inhibitors of CYP2C19 against the NCATS DSHEA and TCM libraries (AID 1919974)
# Procedure, shortened: as §2
# [27] = qHTS Counterscreen for compound interference against the NCATS DSHEA and TCM libraries (AID 1919978); settings: firefly luciferase detection reagent interference, luminescence
# Procedure, shortened: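 D-luciferin (1 uM final) or 100 mM potassium phosphate buffer alone was preincubated 15 min at RT with compounds (19.5 nM to 39.8 uM final). Luciferin detection reagent was then added and luminescence read after 30 min at RT.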
# [28] = Dual reporter qHTS for agonist of Pregnane X Receptor (hPXR) against the NCATS DSHEA and TCM libraries: Fluorescence readout (AID 1920058)
# Procedure, shortened: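 Cells were plated at 2000 per well and allowed to attach for 5 h. Test substances were pinned in and incubated roughly 24 h. CellTiter-Fluor was then added and fluorescence measured after 1 h.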
# [29] = target: Nuclear receptor subfamily 1 group I member 2 (Homo sapiens) (UniProt O75469); test: Dual reporter qHTS for agonist of Pregnane X Receptor (hPXR) against the NCATS DSHEA and TCM libraries: Luminescence readout (AID 1920059)
# Nuclear receptor subfamily 1 group I member 2 (Homo sapiens), sequence (O75469 whole entry, looked up): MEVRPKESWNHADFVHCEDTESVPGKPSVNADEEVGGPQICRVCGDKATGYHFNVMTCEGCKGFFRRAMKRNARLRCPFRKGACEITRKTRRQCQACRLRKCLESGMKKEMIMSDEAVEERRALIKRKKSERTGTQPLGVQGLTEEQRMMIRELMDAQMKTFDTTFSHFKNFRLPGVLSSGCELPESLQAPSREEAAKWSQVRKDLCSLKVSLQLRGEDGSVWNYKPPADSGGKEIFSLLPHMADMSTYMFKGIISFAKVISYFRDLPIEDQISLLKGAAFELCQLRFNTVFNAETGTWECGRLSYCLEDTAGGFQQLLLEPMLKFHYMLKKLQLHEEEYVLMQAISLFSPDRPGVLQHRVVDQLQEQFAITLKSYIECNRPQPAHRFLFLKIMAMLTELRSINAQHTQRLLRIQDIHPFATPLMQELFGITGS
# Procedure, shortened: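 hPXR-Luc HepG2 cells, 2000/well in 5% charcoal-stripped FBS medium, attached 5 h, then exposed 24 h at 37C to compounds. Viability by CellTiter-Fluor, then luciferase luminescence with ONE-Glo.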
# [30] = Dual reporter qHTS for antagonist of Pregnane X Receptor (hPXR) against the NCATS DSHEA and TCM libraries: Fluorescence Readout (AID 1920061)
# Procedure, shortened: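 Antagonist mode: rifampicin 2 uM final co-added with compounds to hPXR-LucHepG2 cells for 24 h at 37C. Viability by CellTiter-Fluor, Ex/Em 405/540 nm, 1 h; reporter by ONE-Glo luminescence.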
smiles,measurement,setting,value
COc1ccc(-c2oc3ccc(C)cc3c(=O)c2O)cc1OC,Potency,[1],0.251 µM (active)
same,Potency,[2],> 46 µM (inactive)
same,Potency,[3],> 46 µM (inactive)
same,Potency,[4],inactive
same,Potency,[5],inactive
same,Potency,[6],inactive
same,Potency,[7],3.98 µM (active)
same,outcome,[8],inactive
same,Potency,[9],inactive
same,Potency,[10],inactive
same,outcome,[11],inactive
same,activity,[12],-1%
same,"activity change, negative = inhibition",[13],0%
same,activity,[14],1.6%
same,activity,[15],4.32%
COc1ccc2cc(CNc3ccc(C)cc3)c(=O)n(CC(=O)Nc3cccc(C(F)(F)F)c3)c2c1,activity,[12],-6.71%
same,"activity change, negative = inhibition",[13],-9.44%
same,activity,[14],-13.5%
same,activity,[15],-7.35%
same,Potency,[16],inactive
Cc1cn([C@H]2O[C@@H](CO)[C@H](O)[C@H]2F)c(=O)[nH]c1=O,Potency,[17],inactive
CC(C)=C1C/C=C(\C)CC/C=C(\C)CC1=O,Potency,[17],inactive
CNC(=O)NCCc1ncc(C)n1C1CCCCCCC1,activity,[12],1.76%
same,"activity change, negative = inhibition",[13],2.65%
same,activity,[14],-4.6%
same,activity,[15],-0.137%
CCCCc1ccc(O)cc1O,Potency,[17],inactive
O=C(Cc1ccccc1)Nc1nnc(NC2CCN(c3nnc(NC(=O)Cc4ccccc4)s3)CC2)s1,Potency,[17],inactive
O=C(O)[C@H]1O[C@@H](Oc2cc3oc(-c4ccccc4)cc(=O)c3c(O)c2O)[C@H](O)[C@@H](O)[C@@H]1O,Potency,[17],inactive
COc1cc(-c2oc3cc(O)cc(O)c3c(=O)c2O)ccc1O,Potency,[17],inactive
same,outcome,[18],inactive
same,outcome,[19],inactive
same,Potency,[20],inactive
same,outcome,[21],inactive
same,outcome,[22],inactive
same,Potency,[23],11.2 µM (active)
same,Potency,[24],4.47 µM (active)
same,Potency,[25],4.47 µM (active)
same,Potency,[26],7.94 µM (active)
same,max response,[27],-5.64% (inactive)
same,outcome,[28],inactive
same,Potency,[29],inactive
same,outcome,[30],inactive
